Compounds without any hit were thinned out: in the full panel of roughly 83,000, 20% have a hit.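 Plates (96-well) were seeded with cells, treated with compound at one concentration, and incubated for 48 hours before percent growth was determined.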 The source made the active and inactive calls. Rule for the calls: active = growth percent below 10; inactive = the rest.
Legend:
Assay in all cases: NCI-60 one-dose screen, 48 h (100 = growth as untreated, 0 = no growth, -100 = all killed)
Conditions in all cases: 10 µM unless noted
SK-MEL-2 melanoma = test system: SK-MEL-2 melanoma
EKVX NSCLC = test system: EKVX NSCLC
SN12C renal = test system: SN12C renal
UO-31 renal = test system: UO-31 renal
TK-10 renal = test system: TK-10 renal
ACHN renal = test system: ACHN renal
CAKI-1 renal = test system: CAKI-1 renal
A498 renal = test system: A498 renal
MOLT-4 leukemia = test system: MOLT-4 leukemia
RPMI-8226 leukemia = test system: RPMI-8226 leukemia
OVCAR-8 ovarian = test system: OVCAR-8 ovarian
OVCAR-5 ovarian = test system: OVCAR-5 ovarian
OVCAR-4 ovarian = test system: OVCAR-4 ovarian
SK-OV-3 ovarian = test system: SK-OV-3 ovarian
IGROV1 ovarian = test system: IGROV1 ovarian
OVCAR-3 ovarian = test system: OVCAR-3 ovarian
HS 578T breast = test system: HS 578T breast
NCI/ADR-RES ovarian = test system: NCI/ADR-RES ovarian
CCRF-CEM leukemia = test system: CCRF-CEM leukemia
SR leukemia = test system: SR leukemia

Measured: growth

CS(=O)(=O)Nc1cc(-c2ccc3ncnc(Nc4ccc5[nH]ncc5c4)c3c2)cnc1Cl
inactive: SK-MEL-2 melanoma 63.1% | EKVX NSCLC 62.3% | SN12C renal 67.8% | UO-31 renal 64.1% | TK-10 renal 65.6% | ACHN renal 83.8% | CAKI-1 renal 51.9% | A498 renal 24.5% | MOLT-4 leukemia 75.3% | RPMI-8226 leukemia 102% | OVCAR-8 ovarian 86% | OVCAR-5 ovarian 59.8% | OVCAR-4 ovarian 84.7% | SK-OV-3 ovarian 76% | IGROV1 ovarian 42.5% | OVCAR-3 ovarian 59.2% | HS 578T breast 21.7% | NCI/ADR-RES ovarian 91.2%

C=CCn1c(SCC(=O)Nc2ccc(C(=O)/C=C/c3cc(OC)c(OC)c(OC)c3)cc2)nnc1-c1cc(-c2ccc(S(C)(=O)=O)cc2)nc2ccccc12
active: RPMI-8226 leukemia -5.82%
inactive: SK-MEL-2 melanoma 103% | EKVX NSCLC 90.9% | SN12C renal 88.5% | UO-31 renal 78.4% | TK-10 renal 159% | ACHN renal 91.9% | CAKI-1 renal 77.3% | CCRF-CEM leukemia 35% | MOLT-4 leukemia 56.3% | SR leukemia 13.9% | OVCAR-8 ovarian 68.6% | OVCAR-5 ovarian 112% | OVCAR-4 ovarian 94.5% | SK-OV-3 ovarian 127% | IGROV1 ovarian 72.8% | OVCAR-3 ovarian 85.9% | HS 578T breast 95.3% | NCI/ADR-RES ovarian 91.3%

CN1C(=O)N(C)[C@H]2NC(NN)=N[C@H]21
inactive: SK-MEL-2 melanoma 108% | EKVX NSCLC 99.1% | SN12C renal 99.8% | UO-31 renal 93.5% | TK-10 renal 97.4% | ACHN renal 104% | CAKI-1 renal 89.2% | A498 renal 97.9% | MOLT-4 leukemia 101% | SR leukemia 100% | RPMI-8226 leukemia 118% | OVCAR-8 ovarian 103% | OVCAR-5 ovarian 98.8% | OVCAR-4 ovarian 103% | SK-OV-3 ovarian 121% | IGROV1 ovarian 98.9% | OVCAR-3 ovarian 109% | HS 578T breast 95.2% | NCI/ADR-RES ovarian 105%

CC[C@H](CC[C@@H](C)[C@H]1CC[C@H]2[C@@H]3CC=C4C[C@@H](OCCc5nn[nH]n5)CC[C@]4(C)[C@H]3CC[C@]12C)C(C)C
inactive: SK-MEL-2 melanoma 111% | EKVX NSCLC 102% | SN12C renal 108% | UO-31 renal 99.5% | TK-10 renal 101% | ACHN renal 105% | CAKI-1 renal 105% | CCRF-CEM leukemia 103% | MOLT-4 leukemia 100% | SR leukemia 105% | RPMI-8226 leukemia 113% | OVCAR-8 ovarian 108% | OVCAR-5 ovarian 108% | OVCAR-4 ovarian 104% | SK-OV-3 ovarian 96.8% | IGROV1 ovarian 100% | OVCAR-3 ovarian 103% | HS 578T breast 113%

O=C(Nc1ccc(F)cc1)c1c(NC(=O)C(F)(F)F)sc2c1CCCCC2
inactive: TK-10 renal 15.5% | OVCAR-5 ovarian 22.7% | IGROV1 ovarian 18.1%
active: SK-MEL-2 melanoma -26.8% | EKVX NSCLC -2.06% | SN12C renal 2.15% | UO-31 renal -0.296% | ACHN renal 1.59% | CAKI-1 renal -19.1% | A498 renal -57% | MOLT-4 leukemia 3.21% | SR leukemia 2.35% | RPMI-8226 leukemia -36.8% | OVCAR-8 ovarian 8.06% | OVCAR-4 ovarian 4.42% | SK-OV-3 ovarian -16.8% | OVCAR-3 ovarian 4.39% | HS 578T breast -6.84% | NCI/ADR-RES ovarian 0.19%

CCN1C(=O)N(CC)C2NC(SC)=NC21 (centres undefined)
inactive: SK-MEL-2 melanoma 111% | EKVX NSCLC 97.6% | SN12C renal 95.9% | UO-31 renal 89.7% | TK-10 renal 115% | ACHN renal 99.8% | CAKI-1 renal 87.9% | A498 renal 90.2% | MOLT-4 leukemia 102% | SR leukemia 107% | OVCAR-8 ovarian 104% | OVCAR-5 ovarian 88.9% | OVCAR-4 ovarian 103% | SK-OV-3 ovarian 104% | IGROV1 ovarian 102% | OVCAR-3 ovarian 102% | HS 578T breast 94.1% | NCI/ADR-RES ovarian 99.7%

CC(C)(C#N)N1CCN(c2ccccc2Cl)CC1
inactive: SK-MEL-2 melanoma 103% | EKVX NSCLC 97.2% | SN12C renal 108% | UO-31 renal 81.8% | TK-10 renal 104% | ACHN renal 109% | CAKI-1 renal 94.5% | CCRF-CEM leukemia 100% | MOLT-4 leukemia 97.8% | SR leukemia 101% | RPMI-8226 leukemia 105% | OVCAR-8 ovarian 93.9% | OVCAR-5 ovarian 97.2% | OVCAR-4 ovarian 119% | SK-OV-3 ovarian 103% | IGROV1 ovarian 106% | OVCAR-3 ovarian 101% | HS 578T breast 96.4%

CCNC(=O)c1[nH]cc(-c2ccc(OC)cc2)c1-c1cc(OC)cc(OC)c1
inactive: SK-MEL-2 melanoma 98.6% | EKVX NSCLC 89.8% | SN12C renal 85.4% | UO-31 renal 77.4% | TK-10 renal 115% | ACHN renal 67.3% | CAKI-1 renal 59.9% | A498 renal 91.1% | MOLT-4 leukemia 94.5% | SR leukemia 92.6% | OVCAR-8 ovarian 93.4% | OVCAR-5 ovarian 99.6% | OVCAR-4 ovarian 81.4% | SK-OV-3 ovarian 145% | IGROV1 ovarian 80.3% | OVCAR-3 ovarian 83.5% | HS 578T breast 87.1% | NCI/ADR-RES ovarian 86.9%

COc1cccc(-c2nc3occn3c2-c2ccnc(NCCCNS(=O)(=O)c3cccc(F)c3)n2)c1
inactive: SK-MEL-2 melanoma 90.2% | EKVX NSCLC 79.8% | SN12C renal 87.7% | UO-31 renal 69.8% | TK-10 renal 131% | ACHN renal 84.5% | CAKI-1 renal 78.2% | CCRF-CEM leukemia 81.3% | MOLT-4 leukemia 67.7% | SR leukemia 107% | RPMI-8226 leukemia 68.1% | OVCAR-8 ovarian 72.2% | OVCAR-5 ovarian 135% | OVCAR-4 ovarian 71.9% | SK-OV-3 ovarian 86.3% | IGROV1 ovarian 89% | OVCAR-3 ovarian 88.1% | HS 578T breast 92.6%

C(=C\c1n(Cc2ccc3ccccc3c2)c(-c2ccccc2)c(-c2ccccc2)[n+]1Cc1ccc2ccccc2c1)/c1ccccc1
active: SK-MEL-2 melanoma -68.7% | EKVX NSCLC -77.5% | SN12C renal -91% | UO-31 renal -99.1% | TK-10 renal -81.8% | ACHN renal -94.9% | CAKI-1 renal -100% | CCRF-CEM leukemia -17.8% | MOLT-4 leukemia -43.5% | SR leukemia -37.4% | RPMI-8226 leukemia -43.9% | OVCAR-8 ovarian -65.3% | OVCAR-5 ovarian -95% | OVCAR-4 ovarian -85.8% | SK-OV-3 ovarian -60.1% | IGROV1 ovarian -81.4% | OVCAR-3 ovarian -90.3% | HS 578T breast -42.8% | NCI/ADR-RES ovarian 8.24%

CC(C)NC(=O)N1C(=O)CCC1NNC(=O)c1ccc([N+](=O)[O-])cc1 (centres undefined)
inactive: SK-MEL-2 melanoma 93.1% | EKVX NSCLC 110% | SN12C renal 102% | UO-31 renal 92% | TK-10 renal 101% | ACHN renal 106% | CAKI-1 renal 100% | CCRF-CEM leukemia 104% | MOLT-4 leukemia 98.7% | SR leukemia 94.9% | RPMI-8226 leukemia 110% | OVCAR-8 ovarian 111% | OVCAR-5 ovarian 103% | OVCAR-4 ovarian 97.9% | SK-OV-3 ovarian 113% | IGROV1 ovarian 104% | OVCAR-3 ovarian 105% | HS 578T breast 117%

COc1cc2nc(-c3ccc(C(F)(F)F)cc3)cc(OCCN3CCC(O)CC3)c2cc1OC
inactive: SK-MEL-2 melanoma 103% | EKVX NSCLC 61.9% | SN12C renal 57.5% | UO-31 renal 52.4% | TK-10 renal 86.1% | ACHN renal 75.5% | CAKI-1 renal 34.6% | CCRF-CEM leukemia 84.8% | MOLT-4 leukemia 77% | SR leukemia 35.4% | RPMI-8226 leukemia 41.2% | OVCAR-8 ovarian 80% | OVCAR-5 ovarian 51% | OVCAR-4 ovarian 88.3% | SK-OV-3 ovarian 85.4% | IGROV1 ovarian 42.1% | OVCAR-3 ovarian 93.8% | HS 578T breast 79.1% | NCI/ADR-RES ovarian 53.5%

COc1ccc2c(c1)OC1=C(C(=O)OC1)C2c1cc(OC)c(OC)c(OC)c1 (centres undefined)
inactive: SK-MEL-2 melanoma 27.3% | EKVX NSCLC 50.7% | SN12C renal 47.7% | UO-31 renal 51.5% | TK-10 renal 67.4% | ACHN renal 48.8% | CAKI-1 renal 55.6% | MOLT-4 leukemia 20.4% | SR leukemia 15.3% | RPMI-8226 leukemia 11.5% | OVCAR-8 ovarian 21.1% | OVCAR-5 ovarian 32.7% | OVCAR-4 ovarian 56.3% | SK-OV-3 ovarian 13% | IGROV1 ovarian 49%
active: A498 renal -1.39% | OVCAR-3 ovarian -55.9% | NCI/ADR-RES ovarian 1.95%

COc1cccc2cc(-c3cc4ccccc4[nH]3)/c(=N/C(=S)Nc3ccc(C)cc3)oc12
inactive: SK-MEL-2 melanoma 85% | EKVX NSCLC 60.9% | SN12C renal 77.6% | UO-31 renal 85.3% | TK-10 renal 94.3% | ACHN renal 27.9% | CAKI-1 renal 19.2% | A498 renal 63% | MOLT-4 leukemia 101% | SR leukemia 123% | RPMI-8226 leukemia 114% | OVCAR-8 ovarian 54% | OVCAR-5 ovarian 89.4% | OVCAR-4 ovarian 34.6% | SK-OV-3 ovarian 64.7% | IGROV1 ovarian 58.2% | OVCAR-3 ovarian 81.2% | HS 578T breast 14.1% | NCI/ADR-RES ovarian 50.8%

CC(=O)N1N=C(c2cccc(Nc3ccncc3)c2)CC1c1ccc2c(c1)OCO2 (centres undefined)
inactive: SK-MEL-2 melanoma 99.9% | EKVX NSCLC 63% | SN12C renal 81% | UO-31 renal 84.5% | TK-10 renal 98.1% | ACHN renal 101% | CAKI-1 renal 81.8% | A498 renal 70.7% | MOLT-4 leukemia 77.7% | SR leukemia 31.5% | RPMI-8226 leukemia 78.3% | OVCAR-8 ovarian 91.4% | OVCAR-4 ovarian 90.3% | SK-OV-3 ovarian 78.3% | IGROV1 ovarian 91.9% | OVCAR-3 ovarian 96% | HS 578T breast 80% | NCI/ADR-RES ovarian 97.2%

COc1ccc2c(Nc3ccc(NS(C)(=O)=O)cc3)c3ccccc3nc2c1
inactive: SN12C renal 10.3% | CCRF-CEM leukemia 11% | OVCAR-4 ovarian 11.8% | SK-OV-3 ovarian 20.5% | NCI/ADR-RES ovarian 32.7%
active: SK-MEL-2 melanoma -70.4% | EKVX NSCLC 6.78% | UO-31 renal -41.5% | TK-10 renal 9.37% | ACHN renal -3.55% | CAKI-1 renal -22.6% | MOLT-4 leukemia 2.19% | SR leukemia -11.6% | RPMI-8226 leukemia 1.1% | OVCAR-8 ovarian 8% | OVCAR-5 ovarian 4.43% | IGROV1 ovarian 3.52% | OVCAR-3 ovarian -22.3% | HS 578T breast -17.1%

C#CC(=O)Nc1cccc2c1cc(C)n2-c1nc2c(c(NCc3ccccc3)n1)CCCC2
active: SK-MEL-2 melanoma -74.5% | EKVX NSCLC -39.3% | SN12C renal -66.2% | UO-31 renal -76% | TK-10 renal -98.1% | ACHN renal -73.6% | CAKI-1 renal -43.2% | CCRF-CEM leukemia -26.5% | MOLT-4 leukemia -33.4% | SR leukemia -32.2% | RPMI-8226 leukemia -22.3% | OVCAR-8 ovarian -14% | OVCAR-5 ovarian -16% | OVCAR-4 ovarian -35.7% | SK-OV-3 ovarian -94.4% | IGROV1 ovarian -28.1% | OVCAR-3 ovarian -9.24% | HS 578T breast -7.53% | NCI/ADR-RES ovarian 6.91%
